CYP2C19 inh: blockers of cytochrome P450 2C19 activity – biochemical, luminescence, ADME assay, primary screen; P33261; inhibition, % at 5 µM; CYP2C19 Supersomes, luciferin-H EGE luminescence, 30 min; 96,000 compounds, 21% hits;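 active = CYP2C19 inhibition above a set limit at 5 µM in the primary screen, cut at about 50% in these data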;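 note: plate controls were negative control wells for no effect and 2.5 mM tranylcypromine positive control for full effect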
CYP2C9 inhib: blockers of cytochrome P450 2C9 activity – biochemical, luminescence, ADME assay, primary screen; P11712; CYP2C9 Supersomes, luciferin-H conversion; inhibition, % at 5 µM; 96,000 compounds, 20% hits; AID 777, 2007;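 active = blocking of liver enzyme CYP2C9 beyond about 50% at 5 µM, limit read from the data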
Target sequence (P11712 whole entry, looked up): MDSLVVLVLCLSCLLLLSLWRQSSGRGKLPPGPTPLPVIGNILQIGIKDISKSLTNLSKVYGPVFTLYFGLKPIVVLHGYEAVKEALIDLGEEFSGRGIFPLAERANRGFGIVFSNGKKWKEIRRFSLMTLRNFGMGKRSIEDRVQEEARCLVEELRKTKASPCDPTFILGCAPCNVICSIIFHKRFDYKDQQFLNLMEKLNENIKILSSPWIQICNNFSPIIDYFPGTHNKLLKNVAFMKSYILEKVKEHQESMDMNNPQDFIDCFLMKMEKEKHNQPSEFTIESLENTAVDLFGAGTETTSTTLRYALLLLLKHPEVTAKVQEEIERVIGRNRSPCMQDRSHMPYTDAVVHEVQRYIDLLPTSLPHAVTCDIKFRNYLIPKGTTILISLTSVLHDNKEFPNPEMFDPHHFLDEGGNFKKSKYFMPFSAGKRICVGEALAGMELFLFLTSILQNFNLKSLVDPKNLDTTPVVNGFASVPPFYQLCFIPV
cytoskel mod: modifiers of F-actin cytoskeleton organization, primary screen, imaging, HUVEC, phalloidin staining, high-content imaging; HUVEC TNFa F-actin phalloidin imaging; inhibition, % at 2 µM; 91,000 compounds, 0.18% hits;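 active = inhibition above the batch mean plus 3 SD and confirmed as a hit by visual image inspection, cut at about 30% in these data, passing the limit was not always enough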
E-sel TNF inh: E-selectin induction blockers in HUVEC – imaging, immunofluorescence, high content, primary screen | HUVEC TNFa-induced E-selectin immunofluorescence | inhibition, % at 2 µM | 120,000 compounds, 0.71% hits;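 active = inhibition above the batch mean plus 3 SD, and confirmed as a hit on visual image review, cut at about 43% in these data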;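 note: 0% = TNF-stimulated DMSO wells and 100% = unstimulated control wells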
CYP2C9 activ: human CYP2C9 activators, primary screen, biochemical, luminescence. Cytochrome P450 2C9 (Homo sapiens), P11712. recombinant CYP2C9, luciferin-H conversion; stronger effect = higher value; factor 1 = untreated enzyme, 0 = blocked. activation factor at 5 µM. 96,000 compounds, 1.4% hits. AID 1024, 2008;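 active = activation factor of 2 or more for CYP2C9 at a 5 µM dose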;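 note: 0 = sulfaphenazole-blocked wells and 1 = vehicle-only wells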
CYP2C19 activ: human CYP2C19 activators, primary screen, biochemical, luminescence | Cytochrome P450 2C19 (Homo sapiens), P33261 | recombinant CYP2C19, luciferin-H EGE luminescence; stronger effect = higher value; 0 = fully inhibited enzyme, 1 = untreated enzyme | activation factor at 5 µM | 96,000 tested, under 10 active | AID 1025, 2008;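 active = activation factor of at least 2 at 5 µM in the primary screen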;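 note: 0 = wells with 2.5 mM tranylcypromine and 1 = vehicle-only wells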
* marks the source's active call; other numbers are inactive results; ? = inconclusive; . = not tested or not shown. Hits are enriched below; roughly 22% of the tested compounds scored in any of these assays.

SMILES	CYP2C19 inh	CYP2C9 inhib	cytoskel mod	E-sel TNF inh	CYP2C9 activ	CYP2C19 activ
O=C(CCl)NCc1c(Cl)cccc1-n1cccc1	16	-1	16	-36	1	0.8
CCOc1ccc2nc(NC(=O)c3cccc(-c4cc5ccccc5oc4=O)c3)sc2c1	.	.	.	14	.	.
COc1ccc(C(=O)N2CCN=C2c2ccccc2)cc1OC	47	0	23	-9	1	0.5
CCOC(=O)C1CCN(C(c2cc3ccc(C)cc3[nH]c2=O)c2nnnn2C2CCCCC2)CC1 (stereo not drawn)	79*	84*	23	.	0.2	0.2
Cc1ccc(NC(=O)Cn2c(=O)n(CCCCC(=O)NCc3ccco3)c(=O)c3ccccc32)cc1	46	82*	2	13	0.2	0.5
O=C(CCNC(=O)c1ccco1)Nc1ccc(Cl)cc1	.	.	.	25	.	.
COc1cc(O)oc1C=Nc1ccc(Cl)cc1	20	18	-3	9	0.8	0.8
CN(CC(=O)NCc1ccncc1)S(=O)(=O)c1ccccc1	94*	83*	6	14	0.2	0.1
Cc1c(C(=O)N2CCN(S(C)(=O)=O)CC2)oc2ccccc12	91*	1	-2	46	1	0.1
Cc1nc(CNS(=O)(=O)c2ccc3c(c2)OCCO3)cs1	87*	-23	4	0	1.2	0.1
O=C(Nc1ccccc1N(C(=O)c1ccco1)S(=O)(=O)c1cccs1)c1ccco1	29	75*	-14	59	0.3	0.7
Cc1ccc(-n2c(=O)cc(N3CCN(C(=O)c4ccco4)CC3)[nH]c2=O)cc1	3	-1	.	15	1	1
CCOc1ccccc1C1CC(=O)Nc2cc(OC)c(OC)c(OC)c21 (stereo not drawn)	8	-1	7	37	1	0.9
N#C/C(=C\c1ccc(Cl)cc1)c1n[nH]c(Cn2cncn2)n1	30	68*	6	8	0.3	0.7
CCN(CC)c1nc(C)nc2c1cnn2CCc1ccccc1	97*	14	-14	-20	0.9	0
O=C(O)c1cccc(COc2ccccc2Cl)c1	97*	95*	.	.	0	0
O=C(O)C12CC3CC(C1)CC(n1cnc(Cl)n1)(C3)C2	-15	-15	-6	-6	1.1	1.2
Cc1cc(C)n(-c2cc(N3CCN(C(=O)c4ccc(C(C)(C)C)cc4)CC3)ccc2[N+](=O)[O-])n1	20	49	9	-9	0.5	0.8
CCOc1ccc(C(=O)Nc2cccc(-c3cc4ccccc4oc3=O)c2)cc1[N+](=O)[O-]	82*	65*	8	19	0.3	0.2
Cc1csc(NC(=O)CSCC(=O)Nc2ccccc2)n1	50	57*	16	-25	0.4	0.5
CC(=O)c1ccc(NCC(=O)N2CCN(c3ccccc3)CC2)cc1	58*	23	19	14	0.8	0.4
Cc1[nH]nc2c1-c1nc3ccccc3nc1C(C)(C)C2	68*	38	.	-57	0.6	0.3
Cn1c(NCC(O)c2ccccc2)nc2c1c(=O)n(Cc1ccc(Cl)cc1)c(=O)n2C (stereo not drawn)	24	53*	-6	7	0.5	0.8
CC(=O)Nc1ccc(S(=O)(=O)NC2(C(F)(F)F)C(=O)Nc3c2c(=O)n(C)c(=O)n3C)cc1 (stereo not drawn)	26	-7	-3	5	1.1	0.7
Cc1sc(NC(=O)c2ccco2)nc1-c1ccc2c(c1)CC(C)N2C(=O)C1CC1 (stereo not drawn)	35	14	.	-52	0.9	0.7
SMILES	CYP2C19 inh	CYP2C9 inhib	cytoskel mod	E-sel TNF inh	CYP2C9 activ	CYP2C19 activ
COc1ccc(NC(=O)c2cccc(Cn3cc(Br)cn3)c2)cn1	71*	78*	22	3	0.2	0.3
COCc1nnc(NC(=O)CSc2ccccc2)s1	67*	40	29	-7	0.6	0.3
Cc1ccc2c(c1)-c1c(ssc1=S)C(C)(C)N2C(=O)CSc1nncn1C	76*	43	-18	-1	0.6	0.2
c1cc2c(cc1Cn1cnnn1)OCO2	15	56*	.	-24	0.4	0.9
Cc1cccc(Nc2ncccc2C(=O)NCc2cccs2)c1C	34	57*	15	-14	0.4	0.7
CCn1cc(C(=O)C(F)(F)F)c2ccccc21	7	-131	5	4	2.3*	0.9
O=S(=O)(/N=C(/c1ccc(Cl)cc1)N1CCOCC1)c1ccc(Cl)cc1	0	-3	10	26	1	1
CC(=O)Nc1ccc(S(=O)(=O)Nc2nc3ccccc3nc2Sc2nncn2C)cc1	-22	44	.	.	0.6	1.2
CC(SCc1ccccc1)C(=O)N/N=C/c1ccc(OCC(=O)NCc2ccco2)cc1 (stereo not drawn)	.	.	.	-6	.	.
Cc1cc(N=Cc2c(O)n(-c3ccc4c(c3)OCO4)c(=O)c3ccccc23)ccn1	55*	60*	-44	10	0.4	0.4
Cc1cc(C)cc(CC(Cc2nc3ccccc3[nH]2)c2nc3ccccc3[nH]2)c1 (stereo not drawn)	97*	77*	-4	-20	0.2	0
Clc1ccc(OCCSCc2nc3ccccc3[nH]2)cc1	64*	57*	-33	24	0.4	0.4
C=CCN(CC=C)C(=S)NC(=O)c1ccc(-c2ccccc2)cc1	-4	-26	10	-18	1.3	1
Cc1ccc(-c2nnc(SCC(=O)NC(=O)Nc3ccc(C)cc3C)n2N)cc1	.	.	.	6	.	.
O=C(Oc1cccc2cccnc12)c1ccc2c(c1)OCCO2	45	-231	4	-11	3.3*	0.6
Cn1c(-n2c(CCN3C(=O)c4ccccc4C3=O)nc3ccccc3c2=O)nc2ccccc21	87*	92*	.	.	0.1	0.1
Cc1ccc(-c2csc(NC(=O)CSc3ncn(-c4ccccc4)n3)n2)cc1	64*	67*	-7	-21	0.3	0.4
S=c1[nH]nc(-c2ccc3ccccc3n2)o1	17	53*	12	6	0.5	0.8
O=C(Cn1ccc([N+](=O)[O-])n1)N1CCCc2ccccc21	7	-14	-1	-16	1.1	0.9
Brc1cc2c(cc1Cn1c(-c3cncs3)nc3ccccc31)OCO2	2	-8	-7	6	1.1	1
CCCC(=O)Nc1cccc(NC(=O)c2ccc3c(c2)OCCO3)c1	59*	36	-6	-19	0.6	0.4
CC(=O)c1sc(NC(=O)c2ccco2)nc1-c1ccccc1	-1	19	-12	-7	0.8	1
O=C(CCSc1nnc2scc(-c3ccccc3)n12)Nc1nc(-c2ccccc2)ns1	13	32	?	10	0.7	0.9
O=C(Nc1ccc([N+](=O)[O-])cc1)Nc1ccc(OC(F)F)c(Cl)c1	.	.	.	-3	.	.
Cc1nc2scc(-c3cccs3)c2c(=O)n1CC(=O)O	-12	1	-14	.	1	1.1
O=C(CN1CCCC1)Nc1ccc(NC(=O)Nc2ccccc2Cl)cc1	-3	-11	10	-4	1.1	1
CC1Cc2ccccc2N1C(=O)CSc1nc(-c2ccco2)cc(C(F)(F)F)n1 (stereo not drawn)	2	8	5	.	0.9	1
O=C(OCc1nc2ccccc2s1)C1CCN(S(=O)(=O)c2cccs2)CC1	82*	95*	23	.	0	0.2

Source: PubChem
